EBV gp42 inh = blocks Epstein-Barr virus glycoprotein 42 binding; Q1HVG2; Fluorescence polarization binding assay, mP read-out; inhibition, % (tested at 21.74 µM); 0.42% of 220,000 active; in the data active = inhibition above about 50%
Target sequence (Q1HVG2 whole entry, looked up): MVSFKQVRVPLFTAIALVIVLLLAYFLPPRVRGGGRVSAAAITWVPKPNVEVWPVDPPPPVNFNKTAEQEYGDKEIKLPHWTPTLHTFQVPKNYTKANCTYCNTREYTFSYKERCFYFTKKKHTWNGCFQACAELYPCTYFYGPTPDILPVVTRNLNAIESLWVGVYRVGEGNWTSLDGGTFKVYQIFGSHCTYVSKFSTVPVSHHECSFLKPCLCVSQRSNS
MEX-5 binding = C. elegans MEX-5 TCR-2 RNA binding activity; AID 1832; 0.38% of 300,000 active; activity score (negative = inhibition of binding), % at 10 µM; MEX-5/FITC-TCR2 RNA binding, fluorescence polarization; stronger effect = lower value;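 active = inhibition past about -25% in most replicates, and total fluorescence under double the plate's negative control median, limit read from the data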;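 note: 0% = DMSO and -100% = 5 µM competing unlabeled TCR2 RNA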
Bcl-xL primary = inhibitors of human Bcl-xL. Q07817. GST-Bcl-xL / FITC-Bim BH3 peptide fluorescence polarization. inhibition, % at 10.9 µM. 0.7% of 320,000 active. AID 2129;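 active = inhibition above the mean of all tested compounds plus 3 SD, cutoff set per campaign, cut at about 30% in these data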;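 note: 0% = DMSO wells and 100% = unlabeled Bim-BH3 peptide competitor; inhibitors lower millipolarization by displacing the labeled peptide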
eLon inh = inhibits E. coli Lon protease | P0A9M0 | purified E. coli Lon protease, fluorescence polarization | inhibition, % at 7.94 µM | 0.42% of 360,000 active; in the data active = inhibition above about 13%, passing the limit was not always enough;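 note: 0% = enzyme with probe and DMSO and 100% = no enzyme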
GLD-1 TGE inh = GLD-1-TGE RNA interaction inhibition (C. elegans). inhibition, % at 5.96 µM. 0.44% of 320,000 active. Q17339. purified GLD-1 + fluorescein TGE RNA, fluorescence polarization;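 active = percent inhibition above a per-plate cutoff, the plate mean of test compounds plus 3 SD, cut at about 30% in these data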;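 note: 0% = DMSO wells with GLD-1 and probe and 100% = wells lacking GLD-1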
MCL1 BIM primary = MCL1-BIM-BH3 interaction inhibition (human) | 0.68% of 320,000 active | GST-MCL1 / FITC-Bim-BH3 fluorescence polarization | inhibition, % at 10.9 µM | AID 2057;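 active = inhibition above the mean inhibition of all tested compounds plus 3 SD, set per campaign, cut at about 40% in these data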;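 note: 0% = DMSO wells and 100% = unlabeled Bim-BH3 peptide control; higher means more loss of mP so more displacement of Bim peptide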
Target sequence (Q07820 whole entry, looked up): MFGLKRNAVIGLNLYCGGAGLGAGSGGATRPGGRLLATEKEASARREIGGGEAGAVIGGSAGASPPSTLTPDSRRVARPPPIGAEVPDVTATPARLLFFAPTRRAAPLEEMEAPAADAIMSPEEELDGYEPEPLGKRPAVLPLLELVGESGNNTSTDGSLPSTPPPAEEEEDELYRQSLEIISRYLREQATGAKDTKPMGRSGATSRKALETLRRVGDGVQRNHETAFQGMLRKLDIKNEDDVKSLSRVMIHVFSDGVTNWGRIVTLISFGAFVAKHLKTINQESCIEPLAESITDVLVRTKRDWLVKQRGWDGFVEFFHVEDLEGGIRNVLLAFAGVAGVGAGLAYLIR
eLon confirm = confirmation of E. coli Lon protease inhibitors; shares compounds with eLon inh; purified E. coli Lon, fluorescence polarization; inhibition, % at 7.94 µM; 31% of 1,400 active; AID 602230; in the data active = inhibition above about 16%;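 note: 0% = enzyme with probe and DMSO and 100% = no enzyme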
* marks the source's active call; other numbers are inactive results; ? = inconclusive; nt = no result given; + = active, no number. A selection: hits, their analogues and other compounds. The true share with any hit is near 1.5%.

SMILES | EBV gp42 inh | MEX-5 binding | Bcl-xL primary | eLon inh | GLD-1 TGE inh | MCL1 BIM primary | eLon confirm
Cc1ccc2cccnc2c1NC(=S)NC(=O)c1ccccc1 | -18 | -1 | 3 | 19* | 5 | 5 | 2
O=C(Nc1ccncc1)C1CCN(S(=O)(=O)c2ccccc2C(F)(F)F)CC1 | nt | -4 | 4 | -1 | 3 | -2 | nt
Cc1ccc(S(=O)(=O)N2CCC(C(=O)NNC(=O)c3ccncc3)CC2)cc1 | 5 | 1 | 3 | -4 | 0 | 7 | nt
CC(=NNC(=O)c1cccc(S(=O)(=O)N2CCOCC2)c1)c1ccc(Cl)cc1 | nt | nt | nt | -18 | -2 | nt | nt
Cc1ccc(NC(=S)N=Nc2c(O)[nH]c3ccccc23)cc1 | -3 | 1 | 2 | 14* | 0 | 2 | -13
COc1ccc(C(NC(=O)CNC(C)=O)C(=O)Nc2ccc3c(c2)OCCO3)cc1 (centres undefined) | -3 | 1 | 5 | 14* | 4 | 5 | -22
NC(=O)c1ccc2c(=O)c(O)c(-c3cc(Cl)c(N)c(Cl)c3)[nH]c2c1 | nt | ? | 3 | 52* | 0 | 28 | 19*
O=C(O)c1cccc(N2C(=O)c3cccc4cccc(c34)C2=O)c1 | nt | 1 | nt | -1 | nt | nt | nt
COc1cccc(NC(=O)N2CCN(c3nnnn3-c3ccccc3)CC2)c1 | -17 | -4 | 8 | 5 | 9 | 6 | nt
O=C(O)c1ccccc1C(=O)N1CCN(c2ccccc2)CC1 | 0 | -3 | 3 | -6 | 8 | -2 | nt
O=C(Oc1ccc2c(c1)OCC2=O)c1ccccc1 | -18 | 0 | -2 | 19* | 0 | 0 | 23*
Oc1ccc(/C=N/NC(=S)Nc2cccnc2)c(O)c1O | 15 | -43* | nt | 24* | nt | nt | 27*
Cc1sc2ncn(CC(=O)NCC(=O)N3CCN(c4ccccc4F)CC3)c(=O)c2c1C | nt | 1 | 6 | 19* | 6 | 6 | -29
COC(=O)c1ccc(-c2nc(CN3CCN(C(=O)c4ccco4)CC3)c(C)o2)cc1 | nt | nt | nt | 15* | nt | nt | -2
O=c1[nH]c2ccccc2c2nc3ccccn3c12 | -10 | 1 | 3 | 7 | 3 | -2 | nt
c1ccc2c(c1)CCN(C1=Nc3cccc4cccc1c34)C2 | 41 | nt | nt | 35* | nt | nt | 106*
COC(CNC(=O)c1cccnc1)OC | 2 | 1 | 3 | 0 | -2 | 3 | nt
COc1cccc(C(=O)Oc2ccc3ccc(=O)oc3c2)c1 | nt | 1 | 1 | 23* | 4 | 6 | 47*
Cc1ccsc1C(C(=O)NCc1ccccc1)N(C(=O)c1csnn1)c1ccccc1 (centres undefined) | nt | -1 | 4 | 4 | 1 | 3 | nt
COc1ccc(CN2CCC(CO)(Cc3ccccc3C(F)(F)F)CC2)c(F)c1 | -10 | 2 | 1 | 20* | 3 | 1 | 0
Cc1cc(NC(=O)c2coc(=O)c(Br)c2)ccc1C(C)C | -4 | 1 | 4 | 24* | 1 | 3 | 19*
Cc1c(C(=O)O)c(O)cc2c1C(=O)c1c(O)c([C@@H]3O[C@H](CO)[C@@H](O)[C@H](O)[C@H]3O)c(O)c(O)c1C2=O | nt | nt | nt | 45* | 11 | nt | 22*
CCn1cc(CN2CCC(n3nccc3NC(=O)c3ccccc3C)CC2)c(C)n1 | nt | 0 | 4 | 45* | 0 | 3 | -5
Cc1c(-c2cccc(Cl)c2)nc2ccccc2c1C(=O)OC/C(O)=C(\C#N)c1nc2ccccc2[nH]1 | -26 | 1 | 16 | -23 | 8 | 6 | nt
O=C(NNC(=O)c1cccc2ccccc12)c1ccc(Br)cc1 | nt | nt | nt | -1 | nt | nt | nt
SMILES | EBV gp42 inh | MEX-5 binding | Bcl-xL primary | eLon inh | GLD-1 TGE inh | MCL1 BIM primary | eLon confirm
Cc1ccc(/C=C/C(=O)O)cc1S(=O)(=O)NC1CCS(=O)(=O)C1 (centres undefined) | -1 | -1 | 5 | 15* | -3 | 3 | -5
COc1ccc(Oc2nc(C)cc(C)c2S(=O)(=O)c2ccc(C)cc2)cc1 | 0 | 1 | 1 | 18* | -5 | 2 | -4
CN1CCN(C(=O)c2ccc3c(c2)N(Cc2ccccc2F)C(=O)c2ccccc2S3=O)CC1 (centres undefined) | nt | 0 | -1 | 16* | -6 | 1 | 6
O=C(O)CSc1cc(NS(=O)(=O)c2ccc(Cl)cc2)c2ccccc2c1O | nt | 0 | 22 | 7 | -3 | 38 | nt
O=C(CCN1CCOCC1)NNC(=S)NC(=O)c1ccccc1 | -6 | 0 | 1 | -2 | -8 | 2 | nt
COc1ccc(-c2c(C)c3ccc(O)cc3oc2=O)cc1OC | nt | -1 | 1 | -5 | -9 | -1 | nt
CN(Cc1ccccc1)C(=O)CN1C(=O)c2ccc([N+](=O)[O-])cc2C1=O | nt | 1 | -1 | 19* | -3 | -2 | -1
CC(C)C[C@@H](CN1CCC[C@H]1CN1C(=O)C(=O)NC[C@@H]1Cc1ccccc1)N1C[C@H](Cc2ccc(O)cc2)N(CC2CCCCCC2)C(=O)C1=O | nt | nt | nt | 11* | nt | nt | 13
CSc1ncccc1C(=O)N1CCN(S(=O)(=O)c2ccc(C)cc2)CC1 | nt | 3 | 9 | 17* | 5 | 7 | 0
FC(F)(F)c1ccccc1Cc1c(-c2cccc(Br)c2)nc2c3ccccc3ccn12 | nt | nt | nt | -16 | nt | nt | nt
Cc1ccc(NC(=O)CSc2ccc(-c3ccco3)nn2)cc1 | -19 | -1 | 8 | 3 | 7 | 3 | nt
CC(C)n1c(S(=O)(=O)O)nc2ccccc21 | 10 | -4 | -3 | 14* | 2 | -5 | -1
COC(=O)c1cc(C(=O)Nc2nc3ccccc3[nH]2)cc([N+](=O)[O-])c1 | nt | 0 | 5 | -11 | -6 | 7 | nt
O=C(Nc1ccc2nc(-c3ccco3)c(-c3ccco3)nc2c1)NC1CC1 | 40 | -1 | nt | 14 | nt | nt | nt
COc1ccc(NC(=O)CCC(=O)Nc2nnc(CC(C)C)s2)cc1Cl | nt | 3 | 6 | 6 | 12 | 5 | nt
NC(=O)c1c(NC(=O)c2ccco2)sc2c1CCC2 | -20 | 0 | 9 | -1 | 7 | 7 | nt
NS(=O)(=O)c1ccc(NS(=O)(=O)c2ccc(C3CNC(=O)C3)cc2)cc1 (centres undefined) | nt | -2 | 2 | 19* | 7 | 2 | 7
O=C(O)/C=C/C(=O)Nc1ccc(O)cc1 | -9 | -1 | 9 | 121* | 1 | 8 | 1
CN(C(=O)C(=O)c1cn(CC(=O)N2CCCC2)c2ccccc12)C1CCCCC1 | nt | -1 | 7 | 39* | 3 | 1 | -12
COc1ccc(N2C(=O)CS(=O)C(c3ccccc3)C2=O)cc1 (centres undefined) | -16 | 6 | 12 | 24* | 16 | 4 | 31*
O=C(O)c1ccc(CN2C(=O)CSC2=S)cc1 | -1 | 0 | 27 | 16* | -1 | 32 | -7
